Drawing on article PMC8384837, “Expanding the binding specificity for RNA recognition by a PUF domain”, this text covers binding signal for ten sequences.

Holding throughout (experiment): yeast three-hybrid, YBZ-1, SC-Leu-His + 0.5 mM 3-AT, 4 days
What all share (details): tags: N-Gal4 AD-HA kept; label: inside an RPR1-promoter hybrid RNA with tandem MS2 sites; ssRNA

The target in one experiment is PUM1 PUF domain R7-QTR (Homo sapiens, UniProt Q14671 828-1176, S1079Q;N1080T;E1083R). The gist of the method: (§1)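 A centromeric plasmid in strain YBZ-1 co-expressed Pumilio-1 PUF domain libraries, randomized at the three base-contacting residues of each repeat, with matching RNA elements; the strain carries a LexA–MS2 coat fusion and a HIS3 reporter. After four days on SC-Leu (input) or SC-Leu-His + 0.5 mM 3-AT (selection), the repeat regions were PCR-amplified and Illumina-sequenced. The interaction score is the log change in variant frequency from input to selection, using log2 and a pseudocount of 1 where absent.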

The target of another experiment is PUM1 PUF domain R5-RNE (Homo sapiens, UniProt Q14671 828-1176, C1007R;R1008N;Q1011E). The gist of the method:
as §1

The next experiment has as its target PUM1 PUF domain R1-KFR (Homo sapiens, UniProt Q14671 828-1176, S863K;R864F;Q867R). The method in brief: as §1
In a further experiment the target is PUM1 PUF domain R8-RWG (Homo sapiens, UniProt Q14671 828-1176, N1122R;Y1123W;Q1126G). The gist of the method: as §1
The next experiment concerns the target PUM1 PUF domain R8-CHP (Homo sapiens, UniProt Q14671 828-1176, N1122C;Y1123H;Q1126P). The gist of the method: as §1
Another experiment has as its target PUM1 PUF domain R8-RQR (Homo sapiens, UniProt Q14671 828-1176, N1122R;Y1123Q;Q1126R). The method in brief:
as §1

The next experiment addresses PUM1 PUF domain R4-ERC (Homo sapiens, UniProt Q14671 828-1176, N971E;H972R;Q975C). The method in brief:
as §1

A further experiment addresses PUM1 PUF domain R2-LWS (Homo sapiens, UniProt Q14671 828-1176, N899L;Y900W;Q903S). The method in brief:
as §1

Another experiment concerns the target PUM1 PUF domain R3-CPG (Homo sapiens, UniProt Q14671 828-1176, R936P;Q939G). The gist of the method:
as §1

The target in a further experiment is PUM1 PUF domain R1-TVR (Homo sapiens, UniProt Q14671 828-1176, S863T;R864V;Q867R). The method in brief:
as §1

For the sequence “GGCUAGAACUAGUGGAUCCCCCGGCGCCCGGCGGCUCGAGCCCGGGUAAGUUUAAAUAGUCUGCAUGCCGCCGGGCGCCAUGCCUGCAGGUCGACUCUAGAAAACAUG”, the binding signal with PUM1 PUF domain R7-QTR was 2.39 log2 enrichment (interaction score).
Turning to “GGCUAGAACUAGUGGAUCCCCCGGCGCCCGGCGGCUCGAGCCCGGGUAAGUGUCAAUAGUCUGCAUGCCGCCGGGCGCCAUGCCUGCAGGUCGACUCUAGAAAACAUG”, the binding signal in the experiment with PUM1 PUF domain R5-RNE was 2.14 log2 enrichment (interaction score).
In the case of “GGCUAGAACUAGUGGAUCCCCCGGCGCCCGGCGGCUCGAGCCCGGGUAAGUGUAAAUUGUCUGCAUGCCGCCGGGCGCCAUGCCUGCAGGUCGACUCUAGAAAACAUG”, in the experiment with PUM1 PUF domain R1-KFR, the binding signal is 3.96 log2 enrichment (interaction score).
For “GGCUAGAACUAGUGGAUCCCCCGGCGCCCGGCGGCUCGAGCCCGGGUAAGCGUAAAUAGUCUGCAUGCCGCCGGGCGCCAUGCCUGCAGGUCGACUCUAGAAAACAUG”, the binding signal in the experiment with PUM1 PUF domain R8-RWG is 6.94 log2 enrichment (interaction score); in the experiment with PUM1 PUF domain R8-CHP it was 2.6 log2 enrichment (interaction score); in the experiment with PUM1 PUF domain R8-RQR it was 3.05 log2 enrichment (interaction score).
For the sequence “GGCUAGAACUAGUGGAUCCCCCGGCGCCCGGCGGCUCGAGCCCGGGUAAGUGUACAUAGUCUGCAUGCCGCCGGGCGCCAUGCCUGCAGGUCGACUCUAGAAAACAUG”, the binding signal with PUM1 PUF domain R4-ERC was 0.16 log2 enrichment (interaction score).
As for “GGCUAGAACUAGUGGAUCCCCCGGCGCCCGGCGGCUCGAGCCCGGGUAAGUGUAAAUAGUCUGCAUGCCGCCGGGCGCCAUGCCUGCAGGUCGACUCUAGAAAACAUG”, the binding signal was 2.23 log2 enrichment (interaction score) with PUM1 PUF domain R2-LWS; 5.92 log2 enrichment (interaction score) in the experiment with PUM1 PUF domain R8-RWG; 0.7 log2 enrichment (interaction score) in the experiment with PUM1 PUF domain R8-CHP; 4.37 log2 enrichment (interaction score) with PUM1 PUF domain R4-ERC; 2.95 log2 enrichment (interaction score) with PUM1 PUF domain R3-CPG; 0.6 log2 enrichment (interaction score) in the experiment with PUM1 PUF domain R8-RQR.
Consider “GGCUAGAACUAGUGGAUCCCCCGGCGCCCGGCGGCUCGAGCCCGGGUAAGUGUUAAUAGUCUGCAUGCCGCCGGGCGCCAUGCCUGCAGGUCGACUCUAGAAAACAUG”, for which the binding signal in the experiment with PUM1 PUF domain R5-RNE is 3.73 log2 enrichment (interaction score).
For the sequence “GGCUAGAACUAGUGGAUCCCCCGGCGCCCGGCGGCUCGAGCCCGGGUAAGUGUAAAAAGUCUGCAUGCCGCCGGGCGCCAUGCCUGCAGGUCGACUCUAGAAAACAUG”, the binding signal with PUM1 PUF domain R2-LWS is 7.72 log2 enrichment (interaction score).
“GGCUAGAACUAGUGGAUCCCCCGGCGCCCGGCGGCUCGAGCCCGGGUAAGUGUAAAUCGUCUGCAUGCCGCCGGGCGCCAUGCCUGCAGGUCGACUCUAGAAAACAUG”: in the experiment with PUM1 PUF domain R1-TVR, the binding signal was 3.55 log2 enrichment (interaction score).
Turning to “GGCUAGAACUAGUGGAUCCCCCGGCGCCCGGCGGCUCGAGCCCGGGUAAGUGUAAAGAGUCUGCAUGCCGCCGGGCGCCAUGCCUGCAGGUCGACUCUAGAAAACAUG”, the binding signal with PUM1 PUF domain R2-LWS is 4.16 log2 enrichment (interaction score).
